Sa RN4220 lethal = growth inhibition of S. aureus RN4220, primary screen, OD600; 16 h; inhibition, % (no concentration beside the values); 0.33% of 330,000 active; in the data active = inhibition above about 85%
Sa ugtP lethal = growth inhibition of ugtP-null S. aureus, primary screen, RN4220 ugtP deletion, OD600; 16 h; AID 1259309, 2017; 0.54% of 330,000 active; growth inhibition, % (test concentration not listed); in the data active = growth inhibition above about 68%
PrPC surface inh = inhibitors of human cell surface prion protein PrPC, primary screen, cell-based, TR-FRET | TR-FRET read-out | inhibition, % at 13.8 µM | 0.43% of 370,000 active; in the data active = inhibition above about 24%
BJeLR lethal = MLPCN primary cell-based screen for lethality selective to Ras in HRASV12 cells. BJeLR (HRASV12) viability, CellTiter-Glo ATP luminescence, 48 h. inhibition, % (no concentration beside the values). 0.17% of 300,000 active; in the data active = inhibition above about 50%
PrPC confirm = confirmation of inhibitors of cell surface human prion protein, confirmation, cell-based, TR-FRET | shares compounds with PrPC surface inh | cell surface PrPC level | inhibition, % at 13.8 µM | 65% of 1,500 active | AID 743200, 2013; in the data active = inhibition above about 25%
LD9 tox = cytotoxicity in LD9 cells, cytotoxicity control for cell surface PrPc inhibitor project, cell-based, luminescence, high throughput. shares compounds with PrPC surface inh. luminescence viability. inhibition, % at 13.8 µM. 29% of 1,500 active. AID 743201, 2013; in the data active = inhibition above about 9.5%
Each line names hits and unclear results; the compound was inactive in the other large screens (follow-up assays come after a bar, where shown). This is a sample that favours compounds with a hit; in the whole collection about 0.95% have one here.

Cc1cc(C(=O)N/N=C/c2cccs2)n[nH]1	none (no result: Sa RN4220 lethal, Sa ugtP lethal)
CC(=O)Nc1ccc(Nc2nc(-c3ccccc3)nc3ccccc23)cc1	PrPC surface inh 30 | PrPC confirm inactive | LD9 tox 17
Cc1ccc(NS(=O)(=O)c2ccc3c(c2)NC(=O)CCS3)cc1F	none
Cc1ccc(-n2nc3c(SCCN4CCOCC4)nnc(C)c3c2C)cc1	PrPC surface inh 33 | PrPC confirm 56 | LD9 tox inactive
Cc1ccccc1NC(=O)Nc1ccc(C(F)(F)F)cc1	PrPC surface inh 30.0 | PrPC confirm inactive | LD9 tox inactive
COc1ccc(N2CCN(CCCNC(=O)C3CCC(CNc4nc(=S)[nH]c5ccccc45)CC3)CC2)cc1 (configuration not stated)	PrPC surface inh 32.8 | PrPC confirm 27.7 | LD9 tox 13.9
NC1=C(Cl)C(=O)c2ccc(S(N)(=O)=O)cc2C1=O	Sa RN4220 lethal 98.6, Sa ugtP lethal 98.0, PrPC surface inh 33.9 (no result: BJeLR lethal) | PrPC confirm 43.7 | LD9 tox 98.4
Cc1cc(O)c(C(C)C)cc1C1(c2cc(C(C)C)c(O)cc2C)OC(=O)c2ccccc21	PrPC surface inh 25.1 (no result: Sa RN4220 lethal, Sa ugtP lethal) | PrPC confirm inactive | LD9 tox inactive
COc1ccc(CCNC(=O)CON=Cc2cc3c(cc2Br)OCO3)cc1OC	none (no result: PrPC surface inh, BJeLR lethal)
O=C(c1cc(C2CC2)nc2ccc(Br)cc12)N1N=C(C(F)F)CC1(O)C(F)F (configuration not stated)	PrPC surface inh 31.4 | PrPC confirm inactive | LD9 tox inactive
COc1nc(OC)nc(Oc2ccc(Cl)cc2[N+](=O)[O-])n1	none
COC(=O)C1=C(c2ccc3ccccc3c2)C[C@@H]2CC[C@H]1N2C	none (no result: Sa RN4220 lethal, Sa ugtP lethal, BJeLR lethal)
NC(=O)C(Cc1cc2ccccc2s1)NC(=O)C1CC2(CC(c3cccc(NC(=O)C4CCC(=O)N4)c3)=NO2)CN1C(=O)C=CSc1ccccc1 (configuration not stated)	none (no result: PrPC surface inh, BJeLR lethal)
CN(C)S(=O)(=O)c1ccc(SCC(=O)Nc2ccc3c(c2)OCCO3)nc1	none (no result: BJeLR lethal)
CCN(CC)C(=O)Cn1cc(C(=O)C(=O)N2CCc3ccccc32)c2ccccc21	PrPC surface inh 53.4 | PrPC confirm inactive | LD9 tox inactive
Cc1ccc(C(=O)n2c(N)nc3ccccc32)cc1	PrPC surface inh 25 | PrPC confirm inactive | LD9 tox inactive
CCn1cc(Br)c(C(=O)Nc2ccccc2C(=O)OC)n1	none
Cc1ccc(-c2csc(NC(=O)c3cccc(C)c3)c2C(=O)O)cc1	PrPC surface inh 36.3 | PrPC confirm 50.4 | LD9 tox inactive
CC1(Cc2cccc(F)c2)C(=O)Nc2ccc(S(=O)(=O)NC3CCCCC3)cc21 (configuration not stated)	PrPC surface inh 35.8 (no result: Sa RN4220 lethal, Sa ugtP lethal, BJeLR lethal) | PrPC confirm inactive | LD9 tox inactive
O=C(O)CSc1ccnc2cc(Cl)ccc12	PrPC surface inh 47.2 | PrPC confirm 90.3 | LD9 tox inactive
COc1cc(C=NNC(=O)C(=Cc2ccccc2)CCO)ccc1O	none (no result: PrPC surface inh, BJeLR lethal)
O=C(Nc1nnc(CC(c2ccccc2)c2ccccc2)s1)c1ccco1	PrPC surface inh 40.4 | PrPC confirm 42.1 | LD9 tox inactive
COc1cc(NC2c3ccccc3C(=O)N2Cc2ccccc2Cl)cc(OC)c1 (configuration not stated)	none
CC(C)CCNC(=O)C(c1ccc(O)cc1)N(Cc1cccs1)C(=O)C1COc2ccccc2O1 (configuration not stated)	PrPC surface inh 24.8 | PrPC confirm inactive | LD9 tox inactive
Cc1ccc(/C=N/Nc2nc3ccccc3[nH]2)s1	PrPC surface inh 27 (no result: Sa RN4220 lethal, Sa ugtP lethal) | PrPC confirm inactive | LD9 tox inactive
COc1ccc(N2CCCN(CC(=O)Nc3ccc(Cl)c(Cl)c3)CC2)cc1	none (no result: Sa RN4220 lethal, Sa ugtP lethal, BJeLR lethal)
Cc1cnc2cc(Cl)ccc2c1SCC(=O)O	none
Cc1cc(C)nc(SCC(=O)Nc2ccnc3ccccc23)n1	PrPC surface inh 45.7 | PrPC confirm 43.2 | LD9 tox 16.3
Cc1cccc(C=NN=Cc2cccc(C)c2)c1	none (no result: PrPC surface inh, BJeLR lethal)
O=C(NN=Cc1ccc([N+](=O)[O-])o1)c1cc2ccccc2o1	none (no result: PrPC surface inh, BJeLR lethal)
O=C(CCCC(=O)NN=Cc1ccccn1)NN=Cc1ccccn1	none (no result: PrPC surface inh, BJeLR lethal)
Cc1cc(=O)[nH]c(N=N/C(=N/Nc2ccc(O)cc2)c2ccccc2)n1	none (no result: Sa RN4220 lethal, Sa ugtP lethal)
Cc1cc(C(=O)NN=Cc2c(CO)cnc(C)c2O)c2ccccc2n1	none (no result: PrPC surface inh, BJeLR lethal)
CCC(C)n1ncn(-c2ccc(N3CCN(c4ccc(O)cc4)CC3)cc2)c1=O (configuration not stated)	PrPC surface inh 24.9 | PrPC confirm 29.9 | LD9 tox inactive
CCOc1ccc(-c2n[nH]c(=S)o2)cc1	none
Cc1cccc2c(=O)c(-c3ccc4c(c3)OCO4)c(NC(=O)c3ccco3)oc12	PrPC surface inh 63.5 | PrPC confirm 66.5 | LD9 tox inactive
O=C(NN=Cc1ccc2c(c1)OCO2)C1COc2ccccc2O1 (configuration not stated)	none (no result: PrPC surface inh, BJeLR lethal)
CCC(c1ccccc1)c1nnc(NC(=O)c2ccco2)s1 (configuration not stated)	none
CCCc1c(-c2ccc(F)cc2F)ncn1Cc1ccccc1OC	PrPC surface inh 25 (no result: Sa RN4220 lethal, Sa ugtP lethal, BJeLR lethal) | PrPC confirm inactive | LD9 tox inactive
CN(C)S(=O)(=O)c1cccc(NC(=O)CSc2ncnc3ccccc23)c1	PrPC surface inh 51.4 | PrPC confirm 77.1 | LD9 tox inactive
CCOC(=O)COc1cc(Br)c(C=NNc2ccccc2)cc1OC	none (no result: PrPC surface inh, BJeLR lethal)
COC(=O)CSc1nc(Cc2ccccc2)nc2ccccc12	PrPC surface inh 67.7 | PrPC confirm 91.1 | LD9 tox inactive
COc1ccc(S(=O)(=O)NC(Cc2ccc(Cl)cc2)C(=O)N2CC[C@@]3(O)CCCCC3C2)cc1 (some centres not stated)	none (no result: PrPC surface inh, BJeLR lethal)
Cc1ccc(F)cc1CNC(=O)c1cc(COc2ccc3ncccc3c2)on1	none
Cc1ccc(S(=O)(=O)Nn2cnnc2)cc1	none
Cc1cc(C)n(N=Cc2ccccc2O)c(=O)c1	none (no result: PrPC surface inh, BJeLR lethal)
CCOC(=O)CSc1nc(Cc2ccccc2)nc2ccccc12	PrPC surface inh 64.4 | PrPC confirm 88.9 | LD9 tox inactive
CN1c2ccc(C#CC3CC3)cc2[C@@H]2[C@@H](CCN2C(=O)C2CCOCC2)[C@H]1CO	none (no result: Sa RN4220 lethal, Sa ugtP lethal, BJeLR lethal)
CC(C)CC(N)c1csc(Nc2ncccn2)n1 (configuration not stated)	PrPC surface inh 41.5 (no result: Sa RN4220 lethal, Sa ugtP lethal, BJeLR lethal) | PrPC confirm 50.1 | LD9 tox inactive
COc1ccc2cc(C#N)c(SCC(=O)N3CC(=O)Nc4ccccc43)nc2c1	none (no result: PrPC surface inh)
C=C1C(=O)OC2CC3(C)OC3CCC(C)=CC(OC(C)=O)C12 (configuration not stated)	none (no result: Sa RN4220 lethal, Sa ugtP lethal, BJeLR lethal)
O=C(CSC1=NCCS1)Nc1ccnc2ccccc12	PrPC surface inh 56.4 | PrPC confirm 51.4 | LD9 tox inactive
C=CC#CC[N+]1(CC#Cc2ccccc2)CCOCC1	PrPC surface inh 38 | PrPC confirm 44 | LD9 tox inactive
COc1ccc(-c2nn(-c3ccccc3)cc2C(=O)N/N=C/c2ccc([N+](=O)[O-])o2)cc1	none (no result: Sa RN4220 lethal, Sa ugtP lethal)
CCN(CC)c1ccc(C=c2sc3nc4ccccc4n3c2=O)c(O)c1	none (no result: PrPC surface inh, BJeLR lethal)

Assay outcomes from PubChem BioAssay.
